The source of these data is PubChem BioAssay (EPA / NIEHS).

Assay [1] has as its target Retinoic acid receptor RXR-alpha (Homo sapiens) (UniProt P19793). As to the kind of experiment: OT_NURR1_NURR1RXRa_1440: Odyssey Thera (OT) 24-hour HEK293T Protein Complementation Assay for Nurr1/retinoid X receptor (RXR) (AID 2283386; active = hit-call score of the fitted dose curve at least 0.9, where 1 is the maximum). In outline:
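Steps: fragment-tagged Nurr1 and RXRα expressed in HEK293T; compounds added; after 24 h, complemented reporter quantified by fluorescence intensity; signal increase over DMSO fitted as the single endpoint.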

Assay [2] has as its target Peroxisome proliferator-activated receptor gamma (Homo sapiens) (UniProt P37231). Put plainly: OT_PPARg_PPARgSRC1_0480: Odyssey Thera (OT) 8-hour Protein-Complementation Assay for Peroxisome Proliferator-activated Receptor Gamma / SRC-1 Co-activator (AID 2283387; active = hit-call score of the fitted dose curve at least 0.9, where 1 is the maximum;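 note: nuclear to cytoplasmic split Venus YFP fluorescence ratio reporting PPARg SRC-1 interaction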). In outline: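 Protein-fragment complementation in HEK293T: Venus YFP halves (residues 1-158, 159-239, mutated to IFP1/IFP2) fused to PPARg/SRC-1. 8 h exposure; N/C ratio at 488 nm; DMSO negative control.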

Assay [3] has the same target. Put plainly: OT_PPARg_PPARgSRC1_1440: Odyssey Thera (OT) 24-hour Protein-Complementation Assay for Peroxisome Proliferator-activated Receptor Gamma/ SRC-1 Co-activator (AID 2283388; active = hit-call score of the fitted dose curve at least 0.9, where 1 is the maximum;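 note: nuclear to cytoplasmic ratio of reconstituted Venus YFP fluorescence in fixed imaged cells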). The method in brief: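 Readout is the 488 nm N/C fluorescence ratio from fixed, Draq5-stained HEK293T cells after 24 h compound exposure. Cells carried transiently transfected PPARg and SRC-1 fused to Venus fragments, transfected 48 h before treatment.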

Read-out in assay [4]: Tumor necrosis factor receptor superfamily member 6 (Homo sapiens) (UniProt P25445)
Put plainly: LTEA_HepaRG_FAS: Life Technologies and Expression Analysis (LTEA) Assay for Fas cell surface death receptor (FAS) using HepaRG (AID 2283447). The note with it: mRNA level, 48 h; actives raise or lower the signal. The method in brief: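 FAS transcript level was measured by TaqMan qRT-PCR against three housekeeping genes after 48 h chemical exposure. Cells were HepaRG, 0.5% DMSO vehicle, with a top concentration of 100 uM and half-log dilutions over eight points, in duplicate.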

Read-out in assay [5]: Fatty acid synthase (Homo sapiens) (UniProt P49327)
As to the kind of experiment: LTEA_HepaRG_FASN: Life Technologies and Expression Analysis (LTEA) Assay for Fatty Acid Synthase (FASN) using HepaRG (AID 2283448). The note with it: mRNA level, 48 h; actives raise or lower the signal. The method in brief: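 Cells were plated, cultured 48 h, switched to serum-free induction medium, then dosed in duplicate (max 100 uM, half-log dilutions, 0.5% DMSO) for 48 h. RNA was then isolated and FASN quantified by qRT-PCR.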

Read-out in assay [6]: Cyclin D2 (CCND2), CCND2 (gene 894)
Put plainly: LTEA_HepaRG_CCND2: Life Technologies and Expression Analysis (LTEA) Assay for Cyclin D2 (CCND2) using HepaRG (AID 2283449). The note with it: mRNA level, 48 h; actives raise or lower the signal. The method in brief:
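CCND2 transcript levels, quantified by qRT-PCR and normalised to three housekeeping genes, were fitted bidirectionally against 0.5% DMSO. HepaRG cultures were dosed 48 h in duplicate with an 8-point half-log series up to 100 uM.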

Read-out in assay [7]: Cyclin D1 (CCND1), CCND1 (gene 595)
Put plainly: LTEA_HepaRG_CCND1: Life Technologies and Expression Analysis (LTEA) Assay for Cyclin D1 (CCND1) using HepaRG (AID 2283451). The note with it: mRNA level, 48 h; actives raise or lower the signal. In outline:
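Expression of CCND1 was quantified by qRT-PCR on Fluidigm arrays using ACTB, GAPDH and POLR2A as reference genes. HepaRG cultures, plated 48 h beforehand, were dosed for 48 h at up to 100 uM (half-log, 8 points) in 0.5% DMSO.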

Read-out in assay [8]: catalase (CAT), CAT (gene 847)
As to the kind of experiment: LTEA_HepaRG_CAT: Life Technologies and Expression Analysis (LTEA) Assay for catalase (CAT) using HepaRG (AID 2283452). The note with it: mRNA level, 48 h; actives raise or lower the signal. The method in brief:
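Expression of CAT was quantified by TaqMan qRT-PCR with ACTB/GAPDH/POLR2A normalization after 48 h chemical exposure of HepaRG. Eight-point half-log series, top 100 uM, in 0.5% DMSO; gain or loss fitted against vehicle.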

Read-out in assay [9]: flavin-containing dimethylaniline monooxygenases 3 (FMO3), FMO3 (gene 2328)
Put plainly: LTEA_HepaRG_FMO3: Life Technologies and Expression Analysis (LTEA) Assay for flavin-containing dimethylaniline monooxygenases 3 (FMO3) using HepaRG (AID 2283453). The note with it: mRNA level, 48 h; actives raise or lower the signal. The method in brief:
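FMO3 transcript quantified by TaqMan qRT-PCR against three housekeeping genes after 48 h chemical exposure of HepaRG cells. Eight-point half-log series, top 100 uM, 0.5% DMSO vehicle; phenobarbital 1mM induction control; up- or down-regulation fitted.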

Read-out in assay [10]: Cytochrome P450 (CYP1A1), CYP1A1 (gene 1543)
As to the kind of experiment: LTEA_HepaRG_CYP1A1: Life Technologies and Expression Analysis (LTEA) Assay for Cytochrome P450 (CYP1A1) using HepaRG (AID 2283454). The note with it: mRNA level, 48 h; actives raise or lower the signal. In outline: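 CYP1A1 transcript levels measured by Fluidigm qRT-PCR against three housekeeping genes, 48 h after chemical dosing of human HepaRG cells (highest concentration 100 uM, half-log steps, 0.5% DMSO vehicle). Gain or loss of signal fitted relative to DMSO.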

Assay [11] in a line: CEETOX_H295R_11DCORT: CeeTox H295R High-throughput Steroidogenesis Assay for 11-Deoxycortisol (11DCORT) (AID 2283432).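 For AC50: 11-deoxycortisol secreted into the medium measured by LC-MS/MS.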 The note with it: actives raise or lower the signal. The method in brief: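 Adrenal carcinoma line H295R, run per OECD 456 with minor changes, was forskolin-stimulated (10 uM, 48 h) before a 48 h chemical exposure at 0.1% DMSO. Secreted 11-deoxycortisol was quantified by HPLC-MS/MS.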

A short description of assay [12]: CEETOX_H295R_OHPREG: CeeTox H295R High-throughput Steroidogenesis Assay for OH-Pregnenolone (OHPREG) (AID 2283434). The note with it: actives raise or lower the signal. The method in brief: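 Secreted 17alpha-hydroxypregnenolone measured by HPLC-MS/MS after liquid-liquid extraction. Human adrenal H295R cells received 48 h forskolin (10 uM) stimulation before 48 h chemical exposure at 0.1% final DMSO; MTT viability in same wells; bidirectional fit against DMSO.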

Assay [13] is described as follows: CEETOX_H295R_ANDR: CeeTox H295R High-throughput Steroidogenesis Assay for Androstenedione (ANDR) (AID 2283436). The note with it: actives raise or lower the signal. In outline: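 Medium from 48 h chemical-treated H295R adrenal cells was extracted with MTBE and androstenedione measured by LC-MS/MS. Activity was fit in both directions relative to DMSO. Cytotoxic concentrations were re-tested after dilution until MTT viability reached ≥70%.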

Assay [14] is described as follows: CEETOX_H295R_CORTIC: CeeTox H295R High-throughput Steroidogenesis Assay for Corticosterone (CORTIC) (AID 2283437). The note with it: actives raise or lower the signal. In outline: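 Medium corticosterone was quantified by tandem mass spectrometry following 48 hours of chemical exposure (0.1% DMSO) in human H295R cells previously stimulated 48 hours with 10 uM forskolin. Viability checked by MTT; chemicals diluted and retested when viability fell below 70%.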

The nature of assay [15]: CEETOX_H295R_CORTISOL: CeeTox H295R High-throughput Steroidogenesis Assay for Cortisol (AID 2283438). The note with it: actives raise or lower the signal. In outline:
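Cortisol synthesis by H295R cells is measured 48 h after chemical dosing, following a 48 h stimulation with 10 uM forskolin. Hormone is extracted and quantified by HPLC-MS/MS, and activity is fitted bidirectionally against the DMSO control.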

A short description of assay [16]: CEETOX_H295R_DOC: CeeTox H295R High-throughput Steroidogenesis Assay for DOC (AID 2283439). The note with it: actives raise or lower the signal. The method in brief:
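Steps: seed H295R, adhere overnight; 10 uM forskolin 48 h; replace with chemical medium (0.1% DMSO) 48 h; collect medium, MTBE extraction, HPLC-MS/MS for DOC. Viability then checked by MTT; cytotoxic chemicals diluted until viability ≥70%.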

Assay [17] is described as follows: CEETOX_H295R_PROG: CeeTox H295R High-throughput Steroidogenesis Assay for Progesterone (PROG) (AID 2283442).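 For AC50: human H295R adrenal cells primed with 10 µM forskolin before dosing.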 The note with it: actives raise or lower the signal. The method in brief:
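Progesterone secreted by human H295R cells was measured by LC-MS/MS following 48 h chemical exposure at 0.1% DMSO, preceded by 48 h forskolin (10 uM) stimulation. Same-well MTT viability; cytotoxic concentrations diluted 10- or 100-fold and retested.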

A short description of assay [18]: CEETOX_H295R_ESTRADIOL: CeeTox H295R High-throughput Steroidogenesis Assay for Estradiol (AID 2283440).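 Note: estradiol secreted into medium quantified by LC-MS/MS after dansyl derivatisation.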 The note with it: actives raise or lower the signal. In outline: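 Estradiol in spent medium measured by LC-MS/MS after dansyl chloride derivatisation. Forskolin-primed (10 uM, 48 h) human adrenal H295R cells received test chemical 48 h at 0.1% DMSO; concentrations lowered until MTT viability >/=70%.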

A short description of assay [19]: CEETOX_H295R_ESTRONE: CeeTox H295R High-throughput Steroidogenesis Assay for Estrone (AID 2283441). The note with it: actives raise or lower the signal. The method in brief:
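Estrone secreted into medium quantified by LC-MS/MS after dansyl chloride derivatization, following 48 h chemical exposure (0.1% DMSO final) of forskolin-prestimulated (10 uM, 48 h) H295R cells; gain or loss fitted against DMSO; MTT viability in same wells.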

Read-out in assay [20]: Cyclin Dependent Kinase Inhibitor 1A (CDKN1A), CDKN1A (gene 1026)
Put plainly: LTEA_HepaRG_CDKN1A: Life Technologies and Expression Analysis (LTEA) Assay for Cyclin Dependent Kinase Inhibitor 1A (CDKN1A) using HepaRG (AID 2283450). The note with it: mRNA level, 48 h; actives raise or lower the signal. The method in brief: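 Expression quantified by Fluidigm qRT-PCR with ACTB, GAPDH and POLR2A normalization, fitted bidirectionally against 0.5% DMSO. Cells: HepaRG, plated 48 h then treated 48 h in serum-free induction medium, top concentration 100 uM with half-log dilutions.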

Inconclusive results are not listed. Calls of active or inactive are those of the source. Rule for the calls, unless noted: active = hit-call score of the fitted dose curve at least 0.9, where 1 is the maximum; inactive = score below 0.9.

Chain of Fatty acid synthase (Homo sapiens) (P49327 whole entry, looked up): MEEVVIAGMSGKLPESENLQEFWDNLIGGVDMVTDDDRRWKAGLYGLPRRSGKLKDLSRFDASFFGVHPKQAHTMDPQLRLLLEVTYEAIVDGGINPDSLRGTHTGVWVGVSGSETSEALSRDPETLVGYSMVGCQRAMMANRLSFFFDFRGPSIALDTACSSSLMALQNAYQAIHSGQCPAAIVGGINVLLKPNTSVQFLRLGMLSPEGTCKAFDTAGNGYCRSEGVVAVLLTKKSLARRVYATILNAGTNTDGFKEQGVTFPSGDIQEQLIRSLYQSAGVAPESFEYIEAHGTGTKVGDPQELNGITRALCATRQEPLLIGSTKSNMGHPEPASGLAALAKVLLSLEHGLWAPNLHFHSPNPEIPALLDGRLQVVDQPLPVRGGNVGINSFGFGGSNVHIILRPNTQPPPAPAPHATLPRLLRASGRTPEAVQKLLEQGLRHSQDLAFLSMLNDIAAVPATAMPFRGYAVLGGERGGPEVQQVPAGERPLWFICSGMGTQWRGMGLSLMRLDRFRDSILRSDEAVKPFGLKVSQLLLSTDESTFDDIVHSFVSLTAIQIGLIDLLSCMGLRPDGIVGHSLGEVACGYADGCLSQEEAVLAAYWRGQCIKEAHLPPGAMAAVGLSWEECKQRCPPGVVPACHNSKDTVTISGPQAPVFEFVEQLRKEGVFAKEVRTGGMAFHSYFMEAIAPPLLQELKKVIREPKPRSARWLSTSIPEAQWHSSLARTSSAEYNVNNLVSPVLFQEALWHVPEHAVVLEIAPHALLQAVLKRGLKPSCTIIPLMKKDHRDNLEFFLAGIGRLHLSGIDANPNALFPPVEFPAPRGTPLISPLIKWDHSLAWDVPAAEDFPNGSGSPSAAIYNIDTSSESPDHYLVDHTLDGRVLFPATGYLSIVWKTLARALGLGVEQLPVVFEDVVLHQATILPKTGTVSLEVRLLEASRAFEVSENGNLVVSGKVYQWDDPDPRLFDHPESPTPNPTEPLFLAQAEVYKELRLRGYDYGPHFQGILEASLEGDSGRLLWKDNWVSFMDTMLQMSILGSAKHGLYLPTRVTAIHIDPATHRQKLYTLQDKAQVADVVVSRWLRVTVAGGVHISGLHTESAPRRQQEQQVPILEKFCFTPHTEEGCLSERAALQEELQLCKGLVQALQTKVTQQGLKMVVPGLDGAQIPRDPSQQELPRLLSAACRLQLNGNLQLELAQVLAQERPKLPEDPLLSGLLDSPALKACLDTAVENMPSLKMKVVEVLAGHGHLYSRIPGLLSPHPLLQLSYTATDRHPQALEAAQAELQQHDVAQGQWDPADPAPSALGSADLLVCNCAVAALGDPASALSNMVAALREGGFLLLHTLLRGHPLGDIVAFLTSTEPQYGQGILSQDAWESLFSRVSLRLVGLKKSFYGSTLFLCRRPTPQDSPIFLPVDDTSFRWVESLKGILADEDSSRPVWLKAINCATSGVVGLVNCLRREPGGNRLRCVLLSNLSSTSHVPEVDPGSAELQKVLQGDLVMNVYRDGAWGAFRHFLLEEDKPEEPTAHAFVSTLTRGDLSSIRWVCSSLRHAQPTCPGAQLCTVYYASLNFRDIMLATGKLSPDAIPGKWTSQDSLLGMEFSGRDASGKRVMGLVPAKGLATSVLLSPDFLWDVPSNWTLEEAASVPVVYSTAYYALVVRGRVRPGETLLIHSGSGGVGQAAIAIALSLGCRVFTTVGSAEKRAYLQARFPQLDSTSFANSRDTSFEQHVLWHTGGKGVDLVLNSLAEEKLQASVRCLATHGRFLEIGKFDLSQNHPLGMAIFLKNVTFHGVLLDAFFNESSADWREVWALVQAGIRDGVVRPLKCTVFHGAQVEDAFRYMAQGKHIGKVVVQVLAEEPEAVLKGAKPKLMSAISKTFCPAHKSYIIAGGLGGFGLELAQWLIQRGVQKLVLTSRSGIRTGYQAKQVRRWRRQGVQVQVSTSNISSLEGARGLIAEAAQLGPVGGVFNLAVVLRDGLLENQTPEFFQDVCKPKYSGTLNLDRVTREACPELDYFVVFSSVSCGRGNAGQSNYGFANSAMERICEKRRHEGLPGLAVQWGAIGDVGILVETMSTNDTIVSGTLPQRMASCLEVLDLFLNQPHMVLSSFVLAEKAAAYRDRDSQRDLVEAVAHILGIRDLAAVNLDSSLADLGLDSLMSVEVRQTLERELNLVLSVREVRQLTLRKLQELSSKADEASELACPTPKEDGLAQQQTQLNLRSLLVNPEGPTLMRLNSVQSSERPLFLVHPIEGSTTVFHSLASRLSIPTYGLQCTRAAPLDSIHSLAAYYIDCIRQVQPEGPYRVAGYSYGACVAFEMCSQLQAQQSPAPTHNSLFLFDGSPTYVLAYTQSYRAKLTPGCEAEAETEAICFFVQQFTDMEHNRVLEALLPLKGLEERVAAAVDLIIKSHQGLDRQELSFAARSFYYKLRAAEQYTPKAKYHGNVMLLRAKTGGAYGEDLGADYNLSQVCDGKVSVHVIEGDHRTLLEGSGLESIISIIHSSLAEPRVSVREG
Chain of Retinoic acid receptor RXR-alpha (Homo sapiens) (P19793 whole entry, looked up, the tested form may be a part): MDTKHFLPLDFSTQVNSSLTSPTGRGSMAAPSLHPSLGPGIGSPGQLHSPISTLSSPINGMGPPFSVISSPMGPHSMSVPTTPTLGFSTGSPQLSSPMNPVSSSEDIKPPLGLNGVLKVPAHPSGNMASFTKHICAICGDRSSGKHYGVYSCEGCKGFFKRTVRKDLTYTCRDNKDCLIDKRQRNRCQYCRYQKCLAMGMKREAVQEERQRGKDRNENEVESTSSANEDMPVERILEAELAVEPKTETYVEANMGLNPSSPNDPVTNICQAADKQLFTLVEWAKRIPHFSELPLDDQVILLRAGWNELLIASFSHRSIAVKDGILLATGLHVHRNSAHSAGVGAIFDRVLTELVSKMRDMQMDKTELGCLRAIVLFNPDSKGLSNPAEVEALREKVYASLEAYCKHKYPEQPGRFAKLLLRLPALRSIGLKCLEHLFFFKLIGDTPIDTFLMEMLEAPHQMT
Chain of Peroxisome proliferator-activated receptor gamma (Homo sapiens) (P37231 whole entry, looked up, the tested form may be a part): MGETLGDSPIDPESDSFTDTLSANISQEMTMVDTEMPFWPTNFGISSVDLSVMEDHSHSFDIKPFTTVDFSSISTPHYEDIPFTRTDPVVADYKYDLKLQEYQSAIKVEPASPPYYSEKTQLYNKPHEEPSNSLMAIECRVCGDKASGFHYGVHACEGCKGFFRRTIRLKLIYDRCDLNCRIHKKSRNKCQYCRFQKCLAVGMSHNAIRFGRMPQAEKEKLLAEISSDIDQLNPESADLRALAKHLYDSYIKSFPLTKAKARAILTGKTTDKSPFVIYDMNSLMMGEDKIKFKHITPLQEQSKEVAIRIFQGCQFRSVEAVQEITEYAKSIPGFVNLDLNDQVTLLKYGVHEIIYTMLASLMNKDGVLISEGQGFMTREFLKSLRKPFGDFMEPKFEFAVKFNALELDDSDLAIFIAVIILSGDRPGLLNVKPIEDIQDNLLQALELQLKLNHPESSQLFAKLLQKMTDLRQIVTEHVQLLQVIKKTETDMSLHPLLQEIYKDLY

`c1ccc2c(c1)Cc1ccccc1-2`: the molecule was classed as inactive in assay [1], in [2], in assay [3], in [4], in assay [5] and in [6]. In addition, the molecule was called inactive in [7], in assay [8] and in assay [9]. For the same molecule, in assay [10], the AC50 was 50 µM (active).

Regarding `CCC(=C(c1ccc(O)cc1)c1ccc(OCCN(C)C)cc1)c1ccccc1`, the outcome in [1], in [2], in [3], in assay [11], in assay [12] and in assay [13] was inactive. Further, the outcome in assay [14], in [15], in assay [16], in [17], in assay [4] and in [5] was inactive. In addition, the call in assay [6], in assay [7] and in assay [9] was inactive. For the same molecule, the AC50 in assay [10] was 93.3 µM (active).

Take `Oc1cccc(O)c1`: the call in [1], in assay [2], in assay [3], in [11], in [12] and in assay [14] was inactive. The call in assay [15], in assay [16], in [18], in [19], in assay [17] and in assay [4] was inactive. Besides, the call in [5], in [20], in [7], in assay [8], in assay [9] and in assay [10] was inactive.

Turning to `CN1CCC[C@H]1c1cccnc1`, the molecule was called inactive in assay [1], in assay [2], in assay [3], in assay [12], in [18] and in assay [19]. In addition, the result in [17], in assay [4], in assay [5], in assay [6], in assay [7] and in assay [8] was inactive. In addition, the outcome in assay [9] was inactive. Moreover, in assay [10], the AC50 was 70.6 µM (active).

As to `O=C1OC2(c3ccccc31)c1cc(Br)c(O)c(Br)c1Oc1c2cc(Br)c(O)c1Br`, the molecule was called inactive in assay [1]. Besides, the AC50 in assay [2] was 74 µM (active); in assay [3], 73.1 µM (active).

In the case of `CCCOC(=O)c1ccc(O)cc1`, the outcome in assay [1], in assay [2], in assay [3], in assay [14], in assay [18] and in assay [19] was inactive. Moreover, the call in [4], in [6], in assay [20], in assay [7], in [9] and in assay [10] was inactive. The concentration at half-maximal activity (AC50) in [11] is 35.4 µM (active); in assay [12], 24.4 µM (active); in [15], 79.4 µM (active); in [16] it was 26.8 µM (active); in [17], 5.71 µM (active).

On to `C[C@@H]1C[C@H]2[C@@H]3CCC4=CC(=O)C=C[C@]4(C)[C@@]3(F)[C@@H](O)C[C@]2(C)[C@@]1(O)C(=O)COP(=O)(O)O`, for which the molecule was called inactive in assay [1], in assay [2], in [3], in [11], in assay [12] and in [14]. For the same molecule, the outcome in [15], in assay [16], in assay [18], in assay [19], in assay [17] and in assay [4] was inactive. For the same molecule, the outcome in assay [5], in assay [6], in [7], in assay [9] and in assay [10] was inactive.
